Screening data (PubChem)
TIM10 inh = growth inhibitors of isogenic TIM10 control yeast, primary screen, counter-screen for tim10-1 yeast inhibitor project, luminescence, uHTS. S. cerevisiae TIM10 strain growth, BacTiter-Glo luminescence, 24 h. inhibition, % at 10 µM. 330,000 tested, 1.4% active. AID 463195, 2010;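 active = inhibition of 40% or more at the single tested concentration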;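 note: wild-type TIM10 isogenic control strain grown at permissive 25 °C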
tim10-1 inh = growth inhibitors of tim10-1 mutant yeast, primary screen, luminescence, uHTS; AID 463190, 2010; inhibition, % at 20 µM; 330,000 tested, 2.2% active; S. cerevisiae tim10-1 ts strain growth, BacTiter-Glo, 24 h;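 active = inhibition of at least 40%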;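 note: mutant grown at 25 °C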
NALP3 yeast inh = NALP3 inflammasome inhibitors in reconstituted yeast, primary screen, luminescence, uHTS. Yeast reconstituted NLRP3/ASC/caspase-1, beta-gal luminescence, 24 h. inhibition, % at 10 µM. 330,000 tested, 0.39% active. AID 2825, 2010;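 active = inhibition of 50% or more; inactive = inhibition below 50%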
PfHsp90 yeast 2 = growth inhibition of PfHsp90-expressing yeast, primary screen, antimalarial PfHsp90 inhibitor project, S. cerevisiae, BacTiter-Glo luminescence, single point, set 2 | BacTiter-Glo ATP, 48 h; yeast lacking PDR1 and PDR3 efflux regulators | inhibition, % at 9.4 µM | 310,000 tested, 0.32% active;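 active = every replicate shows inhibition above about 80%, whatever the replicate mean, limit read from the data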
tim23-1 inh = growth inhibitors of tim23-1 mutant yeast, primary screen, luminescence, uHTS. S. cerevisiae tim23-1 growth, BacTiter-Glo luminescence, 24 h. inhibition, % at 20 µM. 330,000 tested, 1.3% active. AID 463212, 2010;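 active = growth inhibition of the mutant yeast at or above 50%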;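 note: temperature-sensitive mutant grown at 25 °C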
NALP1 inh = NALP1 inflammasome inhibitors in reconstituted yeast, colorimetric, S. cerevisiae, triplicate retest | S. cerevisiae NALP1/ASC/caspase-1 growth, X-gal OD620, 72 h | inhibition, % at 10 µM | 280,000 tested, 0.61% active; in the data active = inhibition mostly above about 24%, no sharp cut-off; inactive = mostly below about 32%
tim10-1 conf = growth inhibitors of tim10-1 mutant yeast, confirmation, single concentration, luminescence, S. cerevisiae. inhibition, % at 20 µM. 7,400 tested, 56% active. AID 463213, 2010. S. cerevisiae tim10-1 ts strain growth, BacTiter-Glo, 24 h. shares compounds with tim10-1 inh;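 active = inhibition of yeast growth at or above a set limit in either of two repeat tests at 20 µM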;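 note: tim10-1 mutant grown at permissive 25 °C to find synthetic lethal compounds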
Large screens that a line does not name were inactive (follow-up assays come after a bar, where shown). Compounds with a hit are over-represented: about 4.1% of the library has one in this group of screens.

O=C1C2Sc3[nH]c(=O)sc3C(c3ccccc3)C2C(=O)N1c1ccc(Cl)cc1 (centres undefined)	tim10-1 inh 42 | tim10-1 conf inactive
O=C(CSc1nc2ccccc2nc1N1CCCCC1)N1CCN(c2ccccc2)CC1	none
CC(=O)c1ccc(N2CCN(C(=S)NCc3ccco3)CC2)cc1	none
Clc1ccc(-c2nc3ccccc3[nH]2)cn1	none
C(=C\c1ccccc1)/CSc1nnc(-c2ccccc2)n1Cc1ccco1	tim10-1 inh 44 (no result: PfHsp90 yeast 2) | tim10-1 conf inactive
O=C(Nc1ccc(F)cc1)c1cc(S(=O)(=O)N2CCCCC2)ccc1F	tim10-1 inh 42 | tim10-1 conf inactive
CS(=O)(=O)Nc1cccc(C2=NN(C(=O)CCCC(=O)O)C(c3cccs3)C2)c1 (centres undefined)	none
N#Cc1c(N2CCCCC2)nc(N)c2c(N)nc3c(c12)CC(c1ccccc1)O3 (centres undefined)	tim10-1 inh 41 | tim10-1 conf inactive
O=C(c1ccco1)N1c2ccccc2Sc2ccccc21	none
CCOc1ccccc1NC(=O)COC(=O)C1CC(=O)N(c2c(C)cccc2C)C1 (centres undefined)	none
COC(=O)CC1COc2ccccc2N1S(=O)(=O)c1ccc(OC)cc1 (centres undefined)	none
CN=C(Nc1cc(Cl)ccc1Cl)SC1CC(=O)N(c2ccc(C(=O)OC)cc2)C1=O (centres undefined)	tim10-1 inh 44 (no result: PfHsp90 yeast 2, NALP1 inh) | tim10-1 conf 42
N/C(Cc1cccc2ccccc12)=N\OC(=O)COc1ccccc1	none
O=C(CSc1ncnc2c1nnn2Cc1ccccc1)NC1CCCC1	none
Cc1cccc(C)c1NC(=O)Cn1c(=O)c(N2CCCCC2)c(N)n(C)c1=O	none (no result: PfHsp90 yeast 2, NALP1 inh)
CCC(=O)Oc1ccc(-c2nc(-c3cccnc3)no2)cc1	tim10-1 inh 47 (no result: PfHsp90 yeast 2) | tim10-1 conf 46
Cc1ccccc1NC(=S)NCc1ccc2c(c1)cc(C)n2C	tim10-1 inh 43 | tim10-1 conf inactive
O=C(NC1CCCc2ccccc21)c1c(F)cccc1Cl (centres undefined)	none
N/C(=N\OC(=O)c1ccc([N+](=O)[O-])cc1)c1cccnc1	tim10-1 inh 40 | tim10-1 conf 37
Cc1[nH]c2ccc(C(=O)N3CCN(c4ccc(F)cc4)CC3)cc2c1C	tim10-1 inh 54.4 | tim10-1 conf inactive
CC1=CC(C)(C)N(C(=O)CCl)c2cc(C)ccc21	none
CCOC(=O)/C(C#N)=C\c1ccc(O)c(OC)c1	tim10-1 inh 42 | tim10-1 conf 34
OC(c1ccccc1)C(Nc1ccccn1)c1ccccc1 (centres undefined)	none (no result: TIM10 inh, tim10-1 inh, NALP3 yeast inh, tim23-1 inh, NALP1 inh)
COc1ccc(C(CNC(=O)c2cc(C)oc2C)N2CCOCC2)cc1 (centres undefined)	tim10-1 inh 45.1 | tim10-1 conf inactive
Cc1csc(NC(=O)C2COc3ccccc3O2)n1 (centres undefined)	none (no result: PfHsp90 yeast 2)
Fc1ccc(-c2csc3ncnc(Nc4ccc(N5CCOCC5)cc4)c23)cc1	tim10-1 inh 43 (no result: PfHsp90 yeast 2) | tim10-1 conf 37
COc1ccc(/C=C/C(=O)Nc2cc(C)on2)cc1	none
O=[N+]([O-])c1nn(-c2ccc(Cl)cc2)n(O)c1=NCc1cccnc1	tim10-1 inh 42.2 | tim10-1 conf 30.4
C=CCNc1nc(Nc2ccc([N+](=O)[O-])cc2)nc(N2CCCC2)n1	none
CCOc1cccc(/C=N/NC(=S)Nc2cc(S(=O)(=O)N3CCOCC3)ccc2N2CCOCC2)c1O	tim10-1 inh 43.9 | tim10-1 conf inactive
Cc1cccc(C)c1NC(=O)C(c1ccc(Cl)cc1Cl)N1CCCCC1 (centres undefined)	tim10-1 inh 42 | tim10-1 conf inactive
O/N=C(\c1ccc(Cl)cc1Cl)c1ncc(C(F)(F)F)cc1Cl	none | tim10-1 conf 50
Cc1ccc(S(=O)(=O)n2nc(OC(=O)c3ccco3)cc2N)cc1	tim10-1 inh 42 (no result: PfHsp90 yeast 2, NALP1 inh) | tim10-1 conf inactive
CCN(CC(=O)NC1CCS(=O)(=O)C1)S(=O)(=O)c1c(C)c(C)cc(C)c1C (centres undefined)	none (no result: NALP1 inh)
Cc1sc2ncnc(OCC(=O)Nc3ccc4c(c3)OCCO4)c2c1C	none
Cc1ccc(-c2csc3nc[nH]c(=O)c23)cc1C	tim10-1 inh 41 | tim10-1 conf inactive
CCCc1cc(C(=O)N2CCN(C(c3ccccc3)c3ccccc3)CC2)no1	none
Cc1ccc(/C=N/NC(=O)c2ccncc2)s1	none
Cc1cc(C)c(COc2ccc(/C=N/n3c(C)n[nH]c3=S)cc2)c(C)c1	tim10-1 inh 41.2 | tim10-1 conf inactive
Cn1c2ccccc2c(=O)c2c(=O)n(C3CCCCCC3)c(C3CCCCC3)nc21	none (no result: TIM10 inh, tim10-1 inh, NALP3 yeast inh, tim23-1 inh)
N#C/C(=C/c1ccc(O)c([N+](=O)[O-])c1)C(=O)Nc1ccccc1	tim10-1 inh 40 | tim10-1 conf inactive
N/C(=N\OC(=O)C1CCCCC1)c1cccc([N+](=O)[O-])c1	tim10-1 inh 47 | tim10-1 conf 49
Cc1ccc(Cn2c(=S)[nH]c3ccc(N4CCOCC4)cc3c2=O)o1	tim10-1 inh 45.5 (no result: PfHsp90 yeast 2) | tim10-1 conf inactive
Nc1cc(=O)[nH]c(SCc2cccc3ccccc23)n1	none
CCC(=O)N1CCc2cc(Br)cc(S(=O)(=O)CCC(=O)N(CC)CC)c21	none
COC(=O)c1sc2nc(C)c([N+](=O)[O-])c(C)c2c1N	tim10-1 inh 50 | tim10-1 conf inactive
CC(=O)N1CCN(C(=O)COC(=O)/C=C/c2ccc(C(F)(F)F)cc2)CC1	none (no result: NALP1 inh)
CCOC(=O)N1CCN(C(=O)C(NC(=O)c2ccc(C(C)(C)C)cc2)C(C)C)CC1 (centres undefined)	none (no result: NALP1 inh)
O=C(/C=C/C(Cl)(Cl)Cl)Nc1ccc(Cl)cc1	none (no result: TIM10 inh, tim10-1 inh, NALP3 yeast inh, tim23-1 inh, NALP1 inh)
COc1ccc(C(=O)Nc2ncccc2C)cc1S(=O)(=O)N1CCOCC1	none (no result: PfHsp90 yeast 2, NALP1 inh)
Cc1ccc(S(=O)(=O)N(C(=O)c2ccncc2)c2ccc(OC(=O)c3ccncc3)c3ccccc23)c(C)c1	tim10-1 inh 48 | tim10-1 conf 32
O=C(O)Cc1sc(Nc2ccccc2)nc1-c1ccc(Cl)cc1	tim10-1 inh 40 | tim10-1 conf inactive
